Several values for one entry are separate records, joined by “and”; a condition that tells them apart may be missing. Equal entries are not always repeated. About 79,000 compounds went through this panel and 15% of them were active in at least one assay; those are over-represented in the sample as a whole. More than one record can exist for a structure, and the calls need not agree. Activity calls are given as the source filed them. Cut-off read from the data, not from the text of the source: active = growth inhibition above about 70%; inactive = the rest.
Columns and labels:
[1] = NCI Yeast Anticancer Drug Screen. Data for the rad50 strain (AID 155);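 note: 0% = growth of vehicle-only cultures of the same strain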; settings: S. cerevisiae rad50 strain growth inhibition, stronger effect = higher value
How it was run: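 Genetically altered yeast (DNA repair pathway); compound treatment; growth inhibition vs vehicle ctrl.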

[2] = NCI Yeast Anticancer Drug Screen. Data for the mec2-1 strain (AID 157); settings: S. cerevisiae mec2-1 strain, stronger effect = higher value
How it was run: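 Growth inhibition is read against vehicle-treated controls after compound exposure of the mec2-1 yeast strain, which is defective in DNA damage repair or cell cycle control.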

[3] = NCI Yeast Anticancer Drug Screen. Data for the sgs1 mgt1 strain (AID 161);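 note: 0% = growth of cultures given vehicle only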; settings: S. cerevisiae sgs1 mgt1 strain, stronger effect = higher value
How it was run: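 Compounds are added to genetically altered yeast, and growth is compared with cultures given vehicle alone to give percent inhibition.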

[4] = NCI Yeast Anticancer Drug Screen. Data for the cln2 rad14 strain (AID 165);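 note: 0% = growth equal to vehicle treated cultures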; settings: S. cerevisiae cln2 rad14 strain, stronger effect = higher value
How it was run: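 Growth inhibition, relative to vehicle-treated controls, is the read-out. The test organism is a yeast strain with defined genetic alterations, cln2 rad14.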

[5] = NCI Yeast Anticancer Drug Screen. Data for the bub3 strain (AID 167); settings: S. cerevisiae bub3 mutant strain, stronger effect = higher value
How it was run: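 Yeast carrying a defined mutation is treated with each compound, and growth is compared with that of vehicle-exposed cells to give inhibition.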

[6] = NCI Yeast Anticancer Drug Screen. Data for the mlh1 rad18 strain (AID 175); settings: S. cerevisiae mlh1 rad18 strain growth inhibition, stronger effect = higher value
How it was run: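 Cells of a genetically altered yeast strain, deficient in DNA damage repair, were treated with compound. Their growth was then compared with that of vehicle-treated cultures to give inhibition.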

[7] = at 5.0 µM (retest, dose inferred, filed as 0.5)
[8] = at 50.0 µM (retest, dose inferred, filed as 5.0)

Measured: growth inhibition

COc1ccc(C2N(Cc3ccc(N(CCCl)CCCl)cc3C)CCCN2Cc2ccc(N(CCCl)CCCl)cc2C)cc1
inactive: [1]; [7] 10% | [2]; [7] -32% | [3]; [7] 3% | [4]; [7] 2% | [5]; [7] 26% | [6]; [7] 18%
active: [1]; [8] 98% | [1]; at 50.0 µM 97.1% | [2]; [8] 96% | [2]; at 50.0 µM 99% | [3]; [8] 99% | [3]; at 50.0 µM 99% | [4]; [8] 94% | [4]; at 50.0 µM 75% | [5]; [8] 96% | [5]; at 50.0 µM 98.3% | [6]; [8] 97% | [6]; at 50.0 µM 98.5%

C[CH2][Hg][Cl]
active: [1]; [8] 99% | [1]; at 50.0 µM 93.1% | [2]; [8] 100% and 93% | [2]; at 50.0 µM 95% | [3]; [7] 100% | [3]; [8] 100% and 99% | [3]; at 50.0 µM 94.5% | [4]; [7] 99% and 86% | [4]; [8] 99% | [4]; at 50.0 µM 93.3% | [5]; [7] 100% | [5]; [8] 99% | [5]; at 50.0 µM 93.7% | [6]; [8] 99% | [6]; at 50.0 µM 93.2%
99% (active) and 48% (inactive): [1]; [7]
100% (active) and 46% (inactive): [2]; [7]
99% (active) and 35% (inactive): [6]; [7]

C[n+]1ccccc1-c1nc(-c2cccc[n+]2C)nc(-c2cccc[n+]2C)n1
active: [1]; [8] 75% | [3]; at 50.0 µM 79.6% | [5]; [8] 73% | [6]; [8] 82% | [6]; at 50.0 µM 84.2%
inactive: [1]; [7] 37% | [1]; at 50.0 µM 56.6% | [2]; [7] 46% | [2]; [8] 57% | [2]; at 50.0 µM 49.6% | [3]; [7] 23% | [3]; [8] 69% | [4]; [7] 14% | [4]; [8] 51% | [4]; at 50.0 µM 21.9% | [5]; [7] 19% | [5]; at 50.0 µM 44.9% | [6]; [7] 37%

CCC(=O)C(CCN1CCC2(CCCc3ccccc32)CC1)(c1ccccc1)c1ccccc1
active: [1]; [8] 89% | [1]; at 50.0 µM 98.4% | [2]; [8] 93% | [2]; at 50.0 µM 94.2% | [3]; [8] 93% | [3]; at 50.0 µM 97.8% | [4]; [8] 87% | [4]; at 50.0 µM 87.2% | [5]; [8] 91% | [5]; at 50.0 µM 94.2% | [6]; [8] 92% | [6]; at 50.0 µM 97.3%
inactive: [1]; [7] -2% | [2]; [7] -5% | [3]; [7] 3% | [4]; [7] -11% | [5]; [7] -2% | [6]; [7] 3%

O=c1c(O)c(-c2ccccc2)oc2ccccc12.[Pb]
active: [1]; [8] 97% | [1]; at 50.0 µM 94.7% | [2]; [8] 97% | [2]; at 50.0 µM 92.6% | [3]; at 50.0 µM 98.4% | [4]; [8] 98% | [5]; [8] 98% | [5]; at 50.0 µM 96.2% | [6]; [8] 98% | [6]; at 50.0 µM 98.1%
inactive: [1]; [7] 3% | [2]; [7] -2% | [3]; [7] 6% | [3]; [8] 24% | [4]; [7] -2% | [4]; at 50.0 µM 47.8% | [5]; [7] -6% | [6]; [7] 8%

CCC(C)N1CN(c2ccccc2)C2(CCN(CC3COc4ccccc4O3)CC2)C1=O (configuration not stated)
inactive: [1]; [7] 1% | [1]; [8] -7% | [1]; at 50.0 µM -5.3% | [2]; [7] -5% | [2]; [8] 1% | [2]; at 50.0 µM 4.4% | [3]; [7] 18% | [3]; [8] 9% | [3]; at 50.0 µM 18.2% | [4]; [7] 11% | [4]; [8] 13% | [4]; at 50.0 µM 8.65% | [5]; [7] 9% | [5]; [8] 32% | [5]; at 50.0 µM 66.7% | [6]; [7] -26% | [6]; [8] 6% | [6]; at 50.0 µM 12.6%

CCOP(=O)(OCC)/C(C#N)=C/c1cccc(Br)c1
active: [1]; [8] 88% | [1]; at 50.0 µM 88.2% | [2]; [8] 90% | [2]; at 50.0 µM 87.2% | [3]; [8] 94% | [3]; at 50.0 µM 85.3% | [4]; [8] 91% | [4]; at 50.0 µM 72.2% | [5]; [8] 92% | [5]; at 50.0 µM 75.2% | [6]; [8] 94% | [6]; at 50.0 µM 85.8%
inactive: [1]; [7] 19% | [2]; [7] -4% | [3]; [7] 3% | [4]; [7] 24% | [5]; [7] 5% | [6]; [7] -3%

Nc1ncc(CCCCc2ccc(NC(=O)Nc3ccc(S(=O)(=O)F)cc3)cc2)c(N)n1
active: [1]; at 50.0 µM 98.5% | [2]; at 50.0 µM 99.5% | [3]; [8] 75% | [3]; at 50.0 µM 99.2% | [4]; at 50.0 µM 92.8% | [5]; at 50.0 µM 98.8% | [6]; [8] 84% | [6]; at 50.0 µM 99.2%
inactive: [1]; [7] -1% | [1]; [8] 60% | [2]; [7] -15% | [2]; [8] 60% | [3]; [7] -17% | [4]; [7] -8% | [4]; [8] 57% | [5]; [7] -4% | [5]; [8] 48% | [6]; [7] 4%

C/C(=N\N)C(CN1CCCCC1)C(c1ccccc1)c1c(O)c2ccccc2oc1=O (configuration not stated)
inactive: [1]; [7] 3% | [1]; [8] 3% | [2]; [7] 1% | [2]; [8] 1% | [2]; at 50.0 µM 63.8% | [3]; [7] 3% | [3]; [8] 3% | [4]; [7] 4% | [4]; [8] 4% | [5]; [7] 3% | [5]; [8] 3% | [6]; [7] 8% | [6]; [8] 8%
active: [1]; at 50.0 µM 79.8% | [3]; at 50.0 µM 81.7% | [4]; at 50.0 µM 74% | [5]; at 50.0 µM 76.3% | [6]; at 50.0 µM 80%
